# Publication PMC7862700, “An all-to-all approach to the identification of sequence-specific readers for epigenetic DNA modifications on cytosine”
# What was measured:
# Assay in all cases: DAPPL (digital affinity profiling via proximity ligation, sequencing); 10 mM Tris-HCl pH 7.5, 50 mM NaCl, 1 mM DTT, 4% glycerol, room temperature, 30 min; GST-TFs on glutathione beads, 16-mer random dsDNA library, 0.1% formaldehyde crosslink after washing; high values mean tight binding
# FEV = target: T1, FEV (Homo sapiens, UniProt Q99581 1-238); settings: protein: recombinant; tags: N-terminal GST; dsDNA, one strand shown
# T1 sequence: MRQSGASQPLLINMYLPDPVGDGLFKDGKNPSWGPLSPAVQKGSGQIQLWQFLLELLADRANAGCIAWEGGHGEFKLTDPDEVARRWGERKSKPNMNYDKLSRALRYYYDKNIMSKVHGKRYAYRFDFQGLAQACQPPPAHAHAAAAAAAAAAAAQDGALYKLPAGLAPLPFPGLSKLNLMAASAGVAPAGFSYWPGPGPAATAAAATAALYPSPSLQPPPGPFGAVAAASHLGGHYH
# How it was run: (§1)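 Binding signal is defined as a hexamer's read frequency for one factor over its frequency for the tag-only sample. To obtain reads, GST-fused human transcription factors were expressed in yeast, captured on glutathione beads, barcoded with DNA and pooled with that sample. Pools met 200 nmole of a 16-mer random double-stranded DNA library in Tris/NaCl/DTT/glycerol buffer for 30 min at room temperature before washing, 0.1% formaldehyde crosslinking, proximity ligation (BsaI/T4 ligase, 1 h, 37 °C), PCR and Illumina NextSeq500 sequencing.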
# ETV5 = ETV5 (Homo sapiens, UniProt P41161 1-510); settings: protein: recombinant; tags: N-terminal GST; dsDNA, one strand shown
# How it was run: as §1
# HSF1 = HSF1 (Homo sapiens, UniProt Q00613 1-529); settings: protein: recombinant; tags: N-terminal GST; chain copies: 3; dsDNA, one strand shown
# How it was run: as §1
# SPIC = target: T2, SPIC (Homo sapiens, UniProt Q8N5J4 1-248); settings: protein: recombinant; tags: N-terminal GST; dsDNA, one strand shown
# T2 sequence: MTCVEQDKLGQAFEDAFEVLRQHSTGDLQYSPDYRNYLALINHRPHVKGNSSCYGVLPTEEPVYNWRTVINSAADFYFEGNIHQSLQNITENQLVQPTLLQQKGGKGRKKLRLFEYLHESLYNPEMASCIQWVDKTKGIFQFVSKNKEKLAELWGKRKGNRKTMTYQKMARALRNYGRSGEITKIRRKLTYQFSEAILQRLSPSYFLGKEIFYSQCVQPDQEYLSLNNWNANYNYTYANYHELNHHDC
# How it was run: as §1
# ELF4 = ELF4 (Homo sapiens, UniProt Q99607 1-663); settings: protein: recombinant; tags: N-terminal GST; dsDNA, one strand shown
# How it was run: as §1
# ELK4 = target: T3, ELK4 (Homo sapiens, UniProt P28324-2 1-405); settings: protein: recombinant; tags: N-terminal GST; dsDNA, one strand shown
# T3 sequence: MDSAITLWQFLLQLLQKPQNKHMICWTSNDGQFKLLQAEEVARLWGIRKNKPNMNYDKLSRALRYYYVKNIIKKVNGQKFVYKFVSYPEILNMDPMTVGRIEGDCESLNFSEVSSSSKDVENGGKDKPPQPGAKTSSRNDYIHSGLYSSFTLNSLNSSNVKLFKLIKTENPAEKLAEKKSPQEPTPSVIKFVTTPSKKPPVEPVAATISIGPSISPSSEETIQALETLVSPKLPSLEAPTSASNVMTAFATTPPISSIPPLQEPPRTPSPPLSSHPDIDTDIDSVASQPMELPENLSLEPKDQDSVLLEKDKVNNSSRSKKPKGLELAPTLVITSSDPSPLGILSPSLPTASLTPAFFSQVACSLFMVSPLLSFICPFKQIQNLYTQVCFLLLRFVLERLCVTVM
# How it was run: as §1
# ETV2 = target: T4, ETV2 (Homo sapiens, UniProt O00321 1-342); settings: protein: recombinant; tags: N-terminal GST; dsDNA, one strand shown
# T4 sequence: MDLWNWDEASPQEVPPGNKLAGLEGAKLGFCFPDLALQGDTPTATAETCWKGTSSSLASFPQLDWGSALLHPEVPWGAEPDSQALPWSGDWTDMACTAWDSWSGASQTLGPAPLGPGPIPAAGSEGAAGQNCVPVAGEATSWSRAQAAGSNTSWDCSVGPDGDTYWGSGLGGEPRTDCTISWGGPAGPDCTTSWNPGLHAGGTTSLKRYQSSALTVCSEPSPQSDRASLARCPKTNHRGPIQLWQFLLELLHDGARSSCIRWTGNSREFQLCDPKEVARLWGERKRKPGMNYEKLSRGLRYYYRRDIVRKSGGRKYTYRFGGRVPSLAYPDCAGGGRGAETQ
# How it was run: as §1
# ELF3 = target: T5, ELF3 (Homo sapiens, UniProt P78545 1-371); settings: protein: recombinant; tags: N-terminal GST; dsDNA, one strand shown
# T5 sequence: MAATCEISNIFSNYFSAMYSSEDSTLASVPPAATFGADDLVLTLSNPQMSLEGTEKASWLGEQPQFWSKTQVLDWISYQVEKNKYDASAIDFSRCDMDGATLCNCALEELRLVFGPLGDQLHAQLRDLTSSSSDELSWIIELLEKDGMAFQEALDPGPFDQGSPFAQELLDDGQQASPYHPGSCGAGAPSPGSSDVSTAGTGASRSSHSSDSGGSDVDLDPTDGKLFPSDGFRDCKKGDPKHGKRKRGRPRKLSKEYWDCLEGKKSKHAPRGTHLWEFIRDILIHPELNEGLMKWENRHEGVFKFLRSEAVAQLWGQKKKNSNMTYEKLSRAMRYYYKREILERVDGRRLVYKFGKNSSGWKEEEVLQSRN
# How it was run: as §1
# CRX = CRX (Homo sapiens, UniProt O43186 1-299); settings: protein: recombinant; tags: N-terminal GST; dsDNA, one strand shown
# How it was run: as §1
# ETV1 = ETV1 (Homo sapiens, UniProt P50549 1-477); settings: protein: recombinant; tags: N-terminal GST; dsDNA, one strand shown
# How it was run: as §1
# ERF = target: T6, ERF (Homo sapiens, UniProt P50548 1-548); settings: protein: recombinant; tags: N-terminal GST; dsDNA, one strand shown
# T6 sequence: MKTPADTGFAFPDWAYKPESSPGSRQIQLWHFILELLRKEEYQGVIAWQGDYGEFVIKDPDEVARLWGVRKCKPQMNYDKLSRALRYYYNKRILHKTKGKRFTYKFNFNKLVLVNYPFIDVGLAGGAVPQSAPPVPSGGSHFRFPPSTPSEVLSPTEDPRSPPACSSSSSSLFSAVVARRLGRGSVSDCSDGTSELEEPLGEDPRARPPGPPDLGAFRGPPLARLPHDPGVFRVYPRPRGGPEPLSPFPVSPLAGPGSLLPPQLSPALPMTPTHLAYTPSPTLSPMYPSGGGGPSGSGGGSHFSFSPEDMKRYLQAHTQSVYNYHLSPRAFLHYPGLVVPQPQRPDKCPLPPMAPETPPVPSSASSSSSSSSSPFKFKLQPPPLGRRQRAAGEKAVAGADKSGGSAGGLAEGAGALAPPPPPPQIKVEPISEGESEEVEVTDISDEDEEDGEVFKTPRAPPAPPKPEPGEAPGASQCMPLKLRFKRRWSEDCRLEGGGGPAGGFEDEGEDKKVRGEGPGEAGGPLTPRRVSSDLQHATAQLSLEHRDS
# How it was run: as §1
# ETV3L = target: T7, ETV3L (Homo sapiens, UniProt Q6ZN32 1-361); settings: protein: recombinant; tags: N-terminal GST; dsDNA, one strand shown
# T7 sequence: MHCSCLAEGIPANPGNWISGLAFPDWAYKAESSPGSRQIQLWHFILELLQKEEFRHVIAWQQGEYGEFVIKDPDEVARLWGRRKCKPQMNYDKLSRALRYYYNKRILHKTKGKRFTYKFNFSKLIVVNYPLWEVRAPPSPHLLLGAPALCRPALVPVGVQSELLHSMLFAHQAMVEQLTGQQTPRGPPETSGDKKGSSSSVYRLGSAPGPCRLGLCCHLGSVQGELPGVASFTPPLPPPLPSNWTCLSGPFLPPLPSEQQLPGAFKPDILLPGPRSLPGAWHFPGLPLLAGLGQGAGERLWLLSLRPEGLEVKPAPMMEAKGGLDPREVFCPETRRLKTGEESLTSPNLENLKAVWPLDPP
# How it was run: as §1
# ETS2 = target: T8, ETS2 (Homo sapiens, UniProt P15036 1-469); settings: protein: recombinant; tags: N-terminal GST; dsDNA, one strand shown
# T8 sequence: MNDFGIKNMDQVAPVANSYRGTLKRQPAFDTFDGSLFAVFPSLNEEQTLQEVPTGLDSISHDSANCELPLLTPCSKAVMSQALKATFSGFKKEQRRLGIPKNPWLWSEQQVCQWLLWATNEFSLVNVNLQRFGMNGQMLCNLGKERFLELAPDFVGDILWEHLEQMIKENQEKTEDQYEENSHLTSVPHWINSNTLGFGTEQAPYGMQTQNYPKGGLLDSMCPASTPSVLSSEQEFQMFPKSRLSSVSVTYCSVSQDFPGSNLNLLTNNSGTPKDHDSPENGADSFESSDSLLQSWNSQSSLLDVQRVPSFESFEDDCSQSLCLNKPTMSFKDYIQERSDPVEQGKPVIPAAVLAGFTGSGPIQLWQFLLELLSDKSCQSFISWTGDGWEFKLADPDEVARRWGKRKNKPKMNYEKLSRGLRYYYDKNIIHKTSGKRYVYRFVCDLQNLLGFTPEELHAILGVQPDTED
# How it was run: as §1
# SPDEF = target: T9, SPDEF (Homo sapiens, UniProt O95238 1-335); settings: protein: recombinant; tags: N-terminal GST; dsDNA, one strand shown
# T9 sequence: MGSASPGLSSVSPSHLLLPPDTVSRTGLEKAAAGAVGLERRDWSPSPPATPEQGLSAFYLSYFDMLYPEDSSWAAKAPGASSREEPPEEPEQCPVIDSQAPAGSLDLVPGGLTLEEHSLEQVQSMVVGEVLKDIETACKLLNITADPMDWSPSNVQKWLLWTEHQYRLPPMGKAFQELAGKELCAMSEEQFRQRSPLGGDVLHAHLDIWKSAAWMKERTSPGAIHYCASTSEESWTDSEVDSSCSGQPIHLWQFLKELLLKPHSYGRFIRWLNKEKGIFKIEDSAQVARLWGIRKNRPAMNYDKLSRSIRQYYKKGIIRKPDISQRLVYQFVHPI
# How it was run: as §1
# ETV7 = target: T10, ETV7 (Homo sapiens, UniProt Q9Y603 1-341); settings: protein: recombinant; tags: N-terminal GST; dsDNA, one strand shown
# T10 sequence: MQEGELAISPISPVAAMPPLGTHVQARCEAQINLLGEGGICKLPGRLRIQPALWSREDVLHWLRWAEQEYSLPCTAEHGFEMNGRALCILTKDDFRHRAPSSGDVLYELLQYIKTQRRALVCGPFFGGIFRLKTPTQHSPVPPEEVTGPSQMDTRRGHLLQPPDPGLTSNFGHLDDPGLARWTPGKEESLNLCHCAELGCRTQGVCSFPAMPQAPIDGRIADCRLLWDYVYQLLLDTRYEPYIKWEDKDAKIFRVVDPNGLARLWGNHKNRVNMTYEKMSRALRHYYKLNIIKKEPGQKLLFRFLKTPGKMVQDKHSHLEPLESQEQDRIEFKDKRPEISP
# How it was run: as §1
# ELF5 = target: T11, ELF5 (Homo sapiens, UniProt Q9UKW6-2 1-255); settings: protein: recombinant; tags: N-terminal GST; dsDNA, one strand shown
# T11 sequence: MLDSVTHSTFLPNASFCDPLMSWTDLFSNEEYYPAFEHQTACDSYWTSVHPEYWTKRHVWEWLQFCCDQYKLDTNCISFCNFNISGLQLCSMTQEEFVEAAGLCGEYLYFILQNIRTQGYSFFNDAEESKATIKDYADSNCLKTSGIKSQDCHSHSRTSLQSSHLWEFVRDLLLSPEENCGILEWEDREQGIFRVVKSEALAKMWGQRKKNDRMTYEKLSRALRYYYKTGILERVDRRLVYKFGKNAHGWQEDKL
# How it was run: as §1
# ETV3 = target: T12, ETV3 (Homo sapiens, UniProt P41162-2 1-143); settings: protein: recombinant; tags: N-terminal GST; dsDNA, one strand shown
# T12 sequence: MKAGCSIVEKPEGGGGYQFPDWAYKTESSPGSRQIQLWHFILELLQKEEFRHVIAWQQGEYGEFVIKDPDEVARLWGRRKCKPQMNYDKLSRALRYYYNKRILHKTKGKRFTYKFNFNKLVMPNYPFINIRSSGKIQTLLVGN
# How it was run: as §1
# ETV6 = ETV6 (Homo sapiens, UniProt P41212 1-452); settings: protein: recombinant; tags: N-terminal GST; dsDNA, one strand shown
# How it was run: as §1
# Chain of ETV5 (P41161 whole entry): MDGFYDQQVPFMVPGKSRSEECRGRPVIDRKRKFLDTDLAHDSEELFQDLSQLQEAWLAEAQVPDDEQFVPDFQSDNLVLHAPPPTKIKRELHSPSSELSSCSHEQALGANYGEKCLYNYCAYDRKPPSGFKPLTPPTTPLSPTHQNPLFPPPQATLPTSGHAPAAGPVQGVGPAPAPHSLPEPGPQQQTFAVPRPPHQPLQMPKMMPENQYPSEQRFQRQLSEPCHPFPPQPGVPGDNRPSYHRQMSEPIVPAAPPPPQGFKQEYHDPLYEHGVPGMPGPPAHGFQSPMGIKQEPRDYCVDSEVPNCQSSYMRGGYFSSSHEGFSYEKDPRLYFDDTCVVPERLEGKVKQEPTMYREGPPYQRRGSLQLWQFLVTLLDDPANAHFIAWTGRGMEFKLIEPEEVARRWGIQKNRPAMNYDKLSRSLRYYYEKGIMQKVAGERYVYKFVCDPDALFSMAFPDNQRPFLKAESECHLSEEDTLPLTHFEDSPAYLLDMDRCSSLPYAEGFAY
# Chain of ETV6 (P41212 whole entry): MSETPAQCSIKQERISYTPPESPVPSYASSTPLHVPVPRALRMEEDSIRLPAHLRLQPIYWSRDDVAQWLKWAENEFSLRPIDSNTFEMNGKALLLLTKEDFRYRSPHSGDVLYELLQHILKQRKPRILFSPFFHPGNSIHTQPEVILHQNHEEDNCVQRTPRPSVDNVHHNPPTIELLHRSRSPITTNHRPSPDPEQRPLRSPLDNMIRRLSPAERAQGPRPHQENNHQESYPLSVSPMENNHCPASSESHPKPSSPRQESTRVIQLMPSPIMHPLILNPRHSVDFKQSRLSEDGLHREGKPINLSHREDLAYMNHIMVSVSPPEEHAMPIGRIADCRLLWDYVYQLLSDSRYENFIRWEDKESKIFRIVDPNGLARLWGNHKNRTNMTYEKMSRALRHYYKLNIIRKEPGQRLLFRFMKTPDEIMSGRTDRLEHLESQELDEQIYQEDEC
# Chain of ETV1 (P50549 whole entry): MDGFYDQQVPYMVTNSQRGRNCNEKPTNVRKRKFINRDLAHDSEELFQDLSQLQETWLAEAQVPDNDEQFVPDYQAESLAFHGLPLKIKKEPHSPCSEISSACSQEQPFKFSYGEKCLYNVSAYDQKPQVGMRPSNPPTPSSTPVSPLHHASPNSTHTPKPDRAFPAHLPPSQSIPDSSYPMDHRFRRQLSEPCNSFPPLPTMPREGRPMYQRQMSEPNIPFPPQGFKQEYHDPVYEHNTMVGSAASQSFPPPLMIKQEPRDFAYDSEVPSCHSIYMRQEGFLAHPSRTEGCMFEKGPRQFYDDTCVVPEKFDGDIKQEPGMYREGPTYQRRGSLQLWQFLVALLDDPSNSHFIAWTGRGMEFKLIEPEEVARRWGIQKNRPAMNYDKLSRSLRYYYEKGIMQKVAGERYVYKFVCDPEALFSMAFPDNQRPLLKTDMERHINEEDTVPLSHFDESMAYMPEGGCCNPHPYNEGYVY
# Chain of HSF1 (Q00613 whole entry): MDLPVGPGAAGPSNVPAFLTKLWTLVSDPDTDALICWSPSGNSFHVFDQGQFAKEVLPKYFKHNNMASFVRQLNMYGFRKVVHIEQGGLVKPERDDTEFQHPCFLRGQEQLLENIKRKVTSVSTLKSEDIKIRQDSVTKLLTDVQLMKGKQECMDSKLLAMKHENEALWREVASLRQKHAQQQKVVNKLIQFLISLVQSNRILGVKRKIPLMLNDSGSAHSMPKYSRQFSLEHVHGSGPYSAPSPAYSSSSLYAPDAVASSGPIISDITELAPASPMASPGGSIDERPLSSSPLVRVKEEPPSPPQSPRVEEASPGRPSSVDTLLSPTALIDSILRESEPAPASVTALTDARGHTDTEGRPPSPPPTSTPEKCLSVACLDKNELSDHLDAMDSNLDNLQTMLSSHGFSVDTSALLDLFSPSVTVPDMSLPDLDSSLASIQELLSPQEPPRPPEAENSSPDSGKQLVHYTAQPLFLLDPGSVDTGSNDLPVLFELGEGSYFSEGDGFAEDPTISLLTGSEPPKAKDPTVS
# Chain of CRX (O43186 whole entry): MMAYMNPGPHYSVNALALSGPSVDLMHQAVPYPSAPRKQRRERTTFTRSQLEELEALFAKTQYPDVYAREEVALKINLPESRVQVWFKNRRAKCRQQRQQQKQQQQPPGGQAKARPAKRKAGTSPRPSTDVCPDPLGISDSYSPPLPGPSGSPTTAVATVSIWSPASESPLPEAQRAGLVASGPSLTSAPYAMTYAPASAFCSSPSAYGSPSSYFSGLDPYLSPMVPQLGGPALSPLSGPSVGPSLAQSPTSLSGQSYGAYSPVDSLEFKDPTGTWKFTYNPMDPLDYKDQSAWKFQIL
# Chain of ELF4 (Q99607 whole entry): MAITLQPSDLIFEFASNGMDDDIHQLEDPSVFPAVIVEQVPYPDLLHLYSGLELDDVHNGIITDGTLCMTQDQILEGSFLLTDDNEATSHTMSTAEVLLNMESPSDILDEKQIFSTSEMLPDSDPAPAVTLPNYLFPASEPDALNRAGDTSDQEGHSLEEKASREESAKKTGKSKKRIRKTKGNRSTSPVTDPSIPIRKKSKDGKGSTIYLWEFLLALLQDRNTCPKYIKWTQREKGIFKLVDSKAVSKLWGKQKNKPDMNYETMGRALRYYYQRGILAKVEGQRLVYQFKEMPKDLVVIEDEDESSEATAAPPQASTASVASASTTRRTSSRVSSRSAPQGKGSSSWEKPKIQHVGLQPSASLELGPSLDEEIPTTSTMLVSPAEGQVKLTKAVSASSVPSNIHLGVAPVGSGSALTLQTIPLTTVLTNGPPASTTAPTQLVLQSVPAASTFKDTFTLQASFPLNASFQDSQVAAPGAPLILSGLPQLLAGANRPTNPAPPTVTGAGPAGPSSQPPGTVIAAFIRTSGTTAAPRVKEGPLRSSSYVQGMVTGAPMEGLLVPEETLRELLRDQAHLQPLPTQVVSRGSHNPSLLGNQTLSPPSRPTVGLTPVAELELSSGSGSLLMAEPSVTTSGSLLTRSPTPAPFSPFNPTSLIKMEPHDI
sequence,measurement,setting,value
TTCTGA,binding signal,FEV,"1.22 fold enrichment (6-mer frequency, TF over GST control)"
same,binding signal,ETV5,"1.23 fold enrichment (6-mer frequency, TF over GST control)"
same,binding signal,HSF1,"1.48 fold enrichment (6-mer frequency, TF over GST control)"
same,binding signal,SPIC,"1.03 fold enrichment (6-mer frequency, TF over GST control)"
same,binding signal,ELF4,"1.45 fold enrichment (6-mer frequency, TF over GST control)"
same,binding signal,ELK4,"1.4 fold enrichment (6-mer frequency, TF over GST control)"
same,binding signal,ETV2,"1.23 fold enrichment (6-mer frequency, TF over GST control)"
same,binding signal,ELF3,"1.13 fold enrichment (6-mer frequency, TF over GST control)"
same,binding signal,CRX,"1.41 fold enrichment (6-mer frequency, TF over GST control)"
same,binding signal,ETV1,"1.27 fold enrichment (6-mer frequency, TF over GST control)"
same,binding signal,ERF,"1.16 fold enrichment (6-mer frequency, TF over GST control)"
same,binding signal,ETV3L,"1.35 fold enrichment (6-mer frequency, TF over GST control)"
same,binding signal,ETS2,"1.43 fold enrichment (6-mer frequency, TF over GST control)"
same,binding signal,SPDEF,"1.38 fold enrichment (6-mer frequency, TF over GST control)"
same,binding signal,ETV7,"1.19 fold enrichment (6-mer frequency, TF over GST control)"
same,binding signal,ELF5,"1.26 fold enrichment (6-mer frequency, TF over GST control)"
same,binding signal,ETV3,"1.37 fold enrichment (6-mer frequency, TF over GST control)"
same,binding signal,ETV6,"1.3 fold enrichment (6-mer frequency, TF over GST control)"
